Holding throughout (experiment): NCI-60 one-dose screen, 48 h (100 = growth as untreated, 0 = no growth, -100 = all killed)
Conditions in all cases: 10 µM unless noted

Test [1] concerns HCT-15 colon.
Test [2] concerns HT29 colon.
Test [3] concerns SNB-75 CNS.
Test [4] has as its system SNB-19 CNS.
For test [5], the system named is U251 CNS.
Test [6] concerns PC-3 prostate.
Test [7] relates to SK-MEL-5 melanoma.
Test [8] deals with UACC-62 melanoma.
Test [9] deals with LOX IMVI melanoma.
Test [10] concerns SK-MEL-28 melanoma.
In test [11] the test system is SK-MEL-2 melanoma.
Test [12] relates to EKVX NSCLC.
Test [13] relates to SN12C renal.
The subject of test [14] is UO-31 renal.
In test [15] the test system is TK-10 renal.
The subject of test [16] is ACHN renal.
In test [17] the test system is CAKI-1 renal.
The subject of test [18] is A498 renal.
Test [19] deals with CCRF-CEM leukemia.
The subject of test [20] is MOLT-4 leukemia.

The panel holds about 83,000 compounds, 20% with a hit somewhere; the sample as a whole holds those more often.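 Cell lines were cultured in 96-well plates, exposed to a single compound concentration, and assessed for percent growth 48 hours later.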 Unmarked numbers belong to inactive results. The source made the active and inactive calls. How the source made its calls: active means growth percent below 10; inactive means the rest.

As to `Fc1ccccc1CSc1ncnc2nc[nH]c12`, the growth in [1] was 114%; in test [2] it was 107%; in test [3], 105%; in [4], 94.3%; in test [5], 106%; in test [6], 105%. Also, the growth in [7] was 105%; in test [8], 94.2%; in test [9], 96.4%; in [10], 112%; in [11], 86.6%; in test [12] it was 113%. The growth in [13] is 101%; in test [14] it was 94.9%; in test [15] it was 142%; in test [16], 107%; in test [17] it was 103%; in test [18], 112%. Further, the growth was 117% in test [19] and 92.3% in test [20].

Consider `CN(Cc1ccccc1)c1nc(Cl)c(C2CC(c3ccc(Cl)cc3)=Cc3[nH][nH]c(=O)c32)s1` (stereo not given), for which the growth in [1] was 90.1%; in test [2], 112%; in test [3], 88.1%; in [4], 104%; in test [5], 93.4%; in test [6], 79.7%. The growth in test [7] was 88.2%; in [8], 89%; in test [9], 79.9%; in test [10], 103%; in test [11], 99.7%; in test [12], 99.6%. For the same compound, the growth was 89.4% in test [13]; 69.2% in [14]; 99.1% in test [15]; 93.5% in test [16]; 86.2% in test [17]; 111% in test [18]. Moreover, the growth in test [19] was 106%; in test [20], 96.3%.

With `Nc1ncc(C#Cc2cncc(NC(=O)c3cccc(C(F)(F)F)c3)c2)c2cccnc12`, the growth is 56.6% in [1]; 27.4% in [2]; 60.7% in [3]; 94.9% in test [4]; 53.5% in test [5]; 49.9% in [6]. Also, the growth in [7] was 34%; in test [8], 55.7%; in test [9], 5.77% (active); in [10] it was 33.6%; in [11], 5.81% (active); in test [12] it was 81.6%. The growth in test [13] was 50.4%; in test [14], 33.7%; in test [15] it was 84.8%; in test [16], 55.1%; in [17] it was 68.6%; in test [18] it was 62.8%. Moreover, the figures for the growth in test [19] and in test [20] were 48.5% and 36.8%, respectively.

Take `O=S(=O)(NCCCNc1nccc(-c2c(-c3ccccc3)nc3occn23)n1)c1ccc(Cl)cc1`: the growth in test [1] is 79.8%; in test [2], 47.5%; in test [3], 95.6%; in test [4], 97.8%; in test [5] it was 86.6%; in test [6], 72.1%. Also, the growth in test [7] was 70.3%; in test [8], 68.8%; in [9], 72.7%; in test [10], 90%; in [11], 88.3%; in test [12], 89.1%. Moreover, the growth was 68.2% in test [13]; 44.4% in test [14]; 102% in test [15]; 58.3% in test [16]; 62% in [17]; 83.1% in test [18]. Besides, the growth is 75.5% in test [19] and 68.1% in test [20].

As for `COc1ccc(C(=O)c2cc3c(N)c(C(=O)Nc4cccc(Br)c4C)sc3nc2C)cc1`, the growth in test [1] is 14.2%; in test [2] it was -1.07% (active); in [3], -16.9% (active); in test [4], 43%; in test [5] it was 10.7%; in test [6], 21%. Besides, the growth was -36.2% (active) in test [7]; 38% in [8]; 19% in test [9]; 62.1% in [10]; 17.6% in [11]; 38.3% in test [12]. The growth in [13] was 19.2%; in test [14], 21%; in test [15], 54.3%; in [16], 24%; in test [17], 15.2%; in [18] it was -13.2% (active). For the same compound, the growth is 9.3% (active) in [19] and 10.2% in test [20].

On to `FC(F)(F)Oc1cccc(-c2cc(NCCCCCCNc3cc(-c4cccc(OC(F)(F)F)c4)nc4ccc(N5CCCC5)cc34)c3cc(N4CCCC4)ccc3n2)c1`, for which the growth in test [1] is -57.5% (active); in [2], -27.7% (active); in [3], -4.49% (active); in test [4], -68.3% (active); in test [5], -90.2% (active); in test [6], -22.2% (active). Also, the growth in test [7] was -62.4% (active); in test [8], -92.1% (active); in [9] it was -71.1% (active); in test [10] it was -93.7% (active); in test [11], 2.93% (active); in test [12], -54.4% (active). Further, the growth is -81.4% (active) in test [13]; 35% in test [14]; -89.7% (active) in test [15]; -15.6% (active) in test [16]; 5.91% (active) in test [17]; 21.8% in test [18]. For the same compound, the growth was -32.1% (active) in [19] and -35.6% (active) in test [20].

Turning to `O=C(Nc1ccc2ncnc(Nc3ccc(Oc4cccc(F)c4)c(Cl)c3)c2c1)c1ccc(CNCCO)cc1`, the growth in test [1] is 22.8%; in test [2], -69.2% (active); in test [3], 65.1%; in test [4] it was 58.8%; in test [5], -34% (active); in [6], 27.7%. Besides, the growth in test [7] is 73.7%; in test [8], 106%; in test [9], -76.2% (active); in test [10] it was -44.9% (active); in [11] it was 94.2%; in [12], 47.9%. In addition, the growth in test [13] is 48.6%; in test [14], 73.9%; in test [15] it was 57.1%; in test [16], 28.8%; in [17], 55.4%; in test [18], 71.6%. In addition, the growth in [19] is -19.9% (active); in [20], -0.727% (active).

The values are drawn from PubChem BioAssay (NCI).
